BAP1 inh: inhibitors of BAP1 deubiquitinase, primary screen, biochemical, Ub-AMC fluorescence, kinetic; recombinant BAP1, Ub-AMC hydrolysis fluorescence kinetic; hits give low values; 0.48% of 72,000 active; calls only at 20 µM; AID 436, 2006;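 active means activity remaining at or below 50% of control, provided the compound also passes the data quality filters; inactive means the rest, including low values that fail the filters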;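 further: 100% = DMSO wells rate and 0% = substrate alone blank rate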
Ec RNAP inh: E. coli RNAP inhibitors, biochemical | DNA-directed RNA polymerase subunit beta (Escherichia coli (strain K12)), P0A8V2 | E. coli RNA polymerase, fluorescence transcription assay | inhibition, %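 (tested at 10 µM)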 | 0.2% of 62,000 active | AID 559, 2006; in the data active means inhibition above about 20%;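 further: 0% = enzyme without compound and 100% = no enzyme blank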
C1s inh: complement C1s protease inhibitors, primary screen, biochemical, 10-compound mixtures; Complement C1s subcomponent (Homo sapiens), P09871; purified C1s, fluorogenic AMC substrate, pooled mixtures; mean inhibition % of two 10-compound mixtures (hits give high values), % at 5 µM (by protocol); 0.16% of 62,000 active; AID 538, 2006;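 active means inhibition above 20% in each of the two 10-compound mixture wells holding the compound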;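 further: 0% = enzyme wells lacking compound mixture and 100% = no-enzyme blank wells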
FXIa mix inh: FXIa protease inhibitors in compound pools, primary screen, biochemical, 10-compound mixtures | Coagulation factor XI (Homo sapiens), P03951 | purified FXIa, fluorogenic substrate, pooled mixtures | inhibition, % at 5 µM | 0.19% of 62,000 active | AID 680, 2007;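 further: each value is inhibition by a whole ten-compound pool holding the compound; 0% = enzyme with no mixture and 100% = wells lacking enzyme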
Cathepsin G inh: human cathepsin G inhibitors, primary screen, biochemical, pooled compound mixtures, AMC fluorescence; purified enzyme, AMC-tetrapeptide fluorescence; inhibition, % at 5 µM (by protocol); 0.2% of 62,000 active; AID 581, 2007;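 active means inhibition above 20% in each of the two mixture wells holding the compound; inactive means inhibition of 20% or less in either well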;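 further: 0% = enzyme control without mixture and 100% = blank lacking enzyme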
FXIIa inh mix: human factor XIIa inhibitors, primary screen, biochemical, pooled compound mixtures, fluorogenic substrate; AID 684, 2007; Coagulation factor XII (Homo sapiens), P00748; 0.2% of 62,000 active; inhibition, % at 5 µM; purified FXIIa;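 further: 0% = enzyme without compound and 100% = no enzyme blank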
BAP1 inh confirm: BAP1 deubiquitinase inhibitors, hit retest, confirmation, orthogonal assay, biochemical, Ub-ethyl ester substrate, HPLC readout. shares compounds with BAP1 inh. purified BAP1, Ub-ethyl ester hydrolysis; hits give low values. % of control activity, % at 20 µM. 8% of 310 active;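 active means percent of control activity at or below 60%; inconclusive means HPLC trace unusable from injection failure or solvent front hiding peaks; inactive means the rest, plus ubiquitin peak ratio over a set limit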
* = called active by the depositor; i = inactive; ? = inconclusive; · = no result shown; + = active, no number. Shown are actives, neighbours in structure and some others; about 1.1% of the full set was active somewhere. Unless noted, no stated cut-off is given here; in the data, active means inhibition above about 20% (passing the limit was not always enough); inactive means the rest.

SMILES | BAP1 inh | Ec RNAP inh | C1s inh | FXIa mix inh | Cathepsin G inh | FXIIa inh mix | BAP1 inh confirm
CCN(CC)c1ccc(C2C3=C(CC(C)(C)CC3=O)Nc3ccc4ccccc4c32)cc1 (stereo not given) | i | · | · | · | · | · | ·
COc1ccc2c(c1)c1nc(SCC(C)C)n(CCO)c(=O)c1n2C | + | 5.3 | -2.6 | 8.4 | 20.3 | -2.0 | 117.4
COc1ccc(Cn2nnnc2CN(Cc2cc3ccc(C)cc3[nH]c2=O)C2CCCC2)cc1 | i | 6.0 | -32.5 | 6.5 | -2.2 | 3.6 | ·
O=C(CSc1nnc(-c2c[nH]c3ccccc23)o1)N1c2ccccc2CCc2ccccc21 | + | 0.1 | -93.4 | -1.2 | -9.2 | 4.6 | 93.7
Cc1cc2n(n1)C(c1ccc(O)cc1)Nc1ccccc1-2 (stereo not given) | i | · | -206.7 | -34.1 | -15.7 | 7.3 | ·
COc1cc(OC)nc(NC(=O)CSc2nc3ccccc3o2)n1 | + | 6.0 | -0.1 | 5.5 | 5.0 | 2.2 | 84.4
CCOc1ccc(N2Cc3ccccc3C2)cc1 | + | 11.1 | -7.6 | -4.5 | 10.3 | 3.3 | 94.2
CC(=O)OC1c2c(ccc3ccc(=O)oc23)OC(C)(C)C1OC(=O)CC(C)C (stereo not given) | + | 6.7 | -12.2 | 0.3 | 5.7 | 8.8 | 99.3
CCOc1ccc(-c2nnn(CC(=O)c3ccc4c(c3)OCCO4)n2)cc1 | i | 6.8 | 13.0 | 8.6 | 9.4 | 1.2 | ·
CCOC(=O)N1CCC(NC(=O)c2ccc3c(c2)sc2nc(-c4ccccc4)cn23)CC1 | + | 3.4 | 1.0 | 2.0 | 7.7 | 5.8 | 101.3
CCCCCCn1c(-c2ccco2)nc2oc3cc(OC)ccc3c(=O)c2c1=O | + | · | -5.6 | 0.6 | -7.6 | 2.4 | 131.7
O=C1[C@H]2[C@@H](C(=O)N1c1cc(Cl)cc(Cl)c1)[C@]1(C(=O)Nc3ccccc31)N1CCC[C@@H]21 | + | 11.6 | 6.7 | 5.6 | 3.1 | 1.5 | 94.9
COC1=Cc2c(ccc3ccc(=O)oc23)OC1(C)C | · | 6.0 | 9.3 | 10.1 | 7.5 | 5.4 | ·
CCOC(=O)N1CCN(C(=O)c2cccn3c(=O)c4sccc4nc23)CC1 | + | -15.6 | -32.7 | -5.2 | -16.6 | 4.3 | 99.7
Cn1c(SCC(=O)NCc2ccc3c(c2)OCO3)nnc1C1COc2ccccc2O1 (stereo not given) | i | 11.7 | 15.3 | 9.9 | 9.0 | -19.1 | ·
O=S(=O)(c1ccc2c(c1)oc1ccccc12)N1CCOCC1 | + | 4.0 | -24.4 | 3.8 | 0.0 | 12.1 | 112.1
Cc1cccc(N2C(=O)c3ccc(NC(=O)c4ccc(Br)cc4)cc3C2=O)c1 | i | · | · | · | · | · | ·
CCOC(=O)c1c(NC(=O)CSc2nnc(CNc3ccc(F)cc3)o2)sc(C)c1C | + | 5.7 | -7.6 | 6.9 | -4.8 | 24.4 | ?
O=C(O)c1c(-c2ccccc2)c2oc3ccccc3c2[nH]c1=O | + | 1.6 | -19.9 | -3.2 | 2.0 | -18.9 | 115.4
CCOC(=O)c1[nH]c(CSc2nnc(-c3ccc(OC)cc3)o2)c(C(=O)OCC)c1C | + | 5.8 | 10.4 | 6.6 | 6.7 | -7.5 | 138.4
Cc1ccc(-n2nnnc2SCC(=O)Nc2cccc(NC(=O)c3ccco3)c2)cc1C | + | 3.7 | 18.7 | 4.0 | 8.8 | 4.7 | 91.8
CSc1ccccc1NC(=O)c1cc2n(n1)C(C(F)(F)F)CC(c1ccc(Cl)cc1)N2 (stereo not given) | i | · | · | · | · | · | ·
Cc1ccc(-c2nc3cccnc3o2)cc1NC(=O)COc1ccc(Cl)cc1C | + | 5.6 | 6.4 | 4.6 | 9.7 | 4.0 | 80.7
Cc1ccc2nc(-c3ccc(NC(=O)c4ccc(C#N)cc4)cc3)sc2c1 | i | · | · | · | · | · | ·
COc1ccccc1-c1nc(-c2ccncc2)no1 | i | · | -8.1 | 1.2 | 2.5 | 12.7 | ·
SMILES | BAP1 inh | Ec RNAP inh | C1s inh | FXIa mix inh | Cathepsin G inh | FXIIa inh mix | BAP1 inh confirm
Cc1sc(NC(=O)CSc2nnc(-c3ccccc3)o2)c(C#N)c1C | + | 9.5 | 5.0 | 3.8 | 9.3 | 4.4 | 37.2*
O=C(CN1CCN(c2ccc(F)cc2)CC1)Nc1ccc(-n2cnnn2)cc1 | i | · | · | · | · | · | ·
CCCCOc1ccccc1C1C(C(=O)OC)=C(C)N(C)C(C)=C1C(=O)OC | i | 1.9 | -53.1 | -5.6 | -10.3 | -17.8 | ·
Cc1cc2n(n1)C(c1ccco1)Nc1ccccc1-2 (stereo not given) | + | 5.3 | 5.8 | 7.0 | 6.2 | 3.0 | 97.7
CCC(C)(C)n1nnnc1CN(Cc1cc2cc(OC)ccc2[nH]c1=O)C1CCCC1 | + | 7.1 | 0.3 | 2.4 | 9.4 | 0.4 | 129.7
Cc1cc(OCc2ccc(F)cc2)nc(-c2ccccc2O)n1 | + | 1.6 | -120.3 | -36.4 | -21.2 | -1.4 | 165.3
O=C(c1ccco1)[C@@H]1[C@@H]2C(=O)N(c3ccc(Br)cc3)C(=O)[C@@H]2C2c3ccccc3C=CN21 (stereo not given in full) | + | 11.5 | 9.8 | 1.8 | 9.4 | 11.3 | 91.2
CC(C)Cn1cc(C(=O)N2CCN(c3ccccn3)CC2)c2c3ccccc3n(C)c2c1=O | + | 1.7 | -3.0 | -3.1 | -2.0 | -19.0 | 142.8
Cc1ccc2nc(N=C(NC(=O)c3ccccc3)NC(=O)c3ccccc3)nc(C)c2c1 | i | · | · | · | · | · | ·
CCCCC(=O)Nc1ccc(S(=O)(=O)NC(=O)CC)cc1 | i | · | · | · | · | · | ·
O=c1[nH]cnc2c1oc1ccccc12 | i | 5.5 | 8.1 | 4.1 | 10.2 | 7.8 | ·
Clc1ccc(-c2onc3ccc(I)cc23)cc1 | i | · | · | · | · | · | ·
O=C(Nc1ccc(F)cc1F)c1cc2n(n1)C(C(F)(F)F)C1CCCCC1N2 (stereo not given) | + | -0.7 | -3.7 | 3.7 | 0.7 | 5.1 | 117.4

Screening results: PubChem BioAssay, several laboratories
